# Screening data from PubChem.
# In the library only some 6% were active in any assay of this set; here they are far more common.
# D1 agonist: Allosteric Agonists of the Human D1 Dopamine Receptor: qHTS | D(1A) dopamine receptor (Homo sapiens), P21728 | HEK293 T-REx D1 cells, calcium flux, agonist mode | activation, % at 2 µM | 1% of 360,000 active | AID 504660, 2011; in the data active means activation above about 30%
#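 Agonism was scored from calcium flux recorded over 180 s (1 read/s) after pintool compound addition, following a 10-cycle baseline. Cells were inducible force-coupled HEK293 TREx D1, plated overnight at 30 C and loaded with no-wash calcium dye.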
# D3 antag: qHTS of D3 Dopamine Receptor Antagonist: qHTS; D(3) dopamine receptor (Homo sapiens), P35462; D3R cells, DiscoveRx beta-arrestin luminescence, antagonist mode; hits give low values; max response, negative = inhibition, %; 2.5% of 360,000 active; in the data active means max response below about -50%
# Target sequence (P35462 whole entry, looked up): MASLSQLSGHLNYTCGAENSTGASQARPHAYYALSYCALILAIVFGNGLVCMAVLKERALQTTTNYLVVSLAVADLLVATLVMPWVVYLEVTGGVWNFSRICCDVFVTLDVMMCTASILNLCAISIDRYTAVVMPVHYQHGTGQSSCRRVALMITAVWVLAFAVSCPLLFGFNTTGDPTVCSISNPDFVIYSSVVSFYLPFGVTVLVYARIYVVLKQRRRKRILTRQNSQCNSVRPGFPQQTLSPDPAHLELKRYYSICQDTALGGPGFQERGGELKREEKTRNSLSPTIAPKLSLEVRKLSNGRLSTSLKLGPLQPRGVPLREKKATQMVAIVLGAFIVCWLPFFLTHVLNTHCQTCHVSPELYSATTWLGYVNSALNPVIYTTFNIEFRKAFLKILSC
#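 Cells plated overnight at 1500 cells/well, then exposed to library compounds with dopamine controls for 90 minutes at 37 degrees C. DiscoveRx reagent added for 30–60 minutes at room temperature; luminescence read, quantitative HTS format.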
# D1 PAM: Potentiators of Human D1 Dopamine Receptor: qHTS | HEK293 TREx D1 cells, calcium flux, dopamine EC20 potentiation | D(1A) dopamine receptor (Homo sapiens), P21728 | 0.036% of 360,000 active | potentiation, % at 10 µM; in the data active means potentiation above about 30%
# DRD3 agonist: qHTS of D3 Dopamine Receptor Agonist: qHTS | D3R DiscoveRx beta-arrestin cells, luminescence, 90 min | max activation, % | 0.58% of 410,000 active; in the data active means max activation above about 30%
#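 Cells at 1500/well, incubated overnight, then treated with pinned compounds (dopamine as control) for 90 min at 37 degrees C. DiscoveRx reagent added for 30 - 60 minutes at room temperature; luminescence read.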
# D1 antagonist: Antagonist of Human D 1 Dopamine Receptor: qHTS | D(1A) dopamine receptor (Homo sapiens), P21728 | HEK293 TREx D1 cells, calcium flux, dopamine EC80; hits give low values | activity change, negative = inhibition, % at 10 µM | 3.2% of 360,000 active; in the data active means activity change below about -30%
#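 Allosteric or orthosteric antagonism assessed as attenuation of the calcium response to EC80 dopamine, added 180 s after compound, in induced HEK293 Trex D1 cells loaded with no-wash calcium dye.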
# Hits are given with their value; i = inactive; ? = inconclusive; nt = no result given.
SMILES,D1 agonist,D3 antag,D1 PAM,DRD3 agonist,D1 antagonist
Cc1cccn2c(=O)nc(SCC(=O)c3ccc(Cl)cc3)nc12,i,i,i,i,i
CC(C)OC(=O)CSc1ncnc2c1cnn2Cc1ccccc1,i,i,i,i,i
COc1ccccc1CN1CCCC(C(=O)N2CCCCC2)C1 (stereo not drawn),i,i,i,i,i
CCOC(=O)c1cc(C)n(CC2CCC(C(=O)Nc3ccc(Cl)cc3)CC2)c1C (stereo not drawn),i,nt,i,i,-34
COc1cc(CNCc2ccccc2)c(Br)cc1OC1CCCC1,i,-62,i,i,nt
CC(=O)Nc1ccc(OCC(O)Cn2cnc3ccccc32)cc1 (stereo not drawn),i,i,i,i,i
O=C(COC(=O)c1cccc([N+](=O)[O-])c1)NCc1cccs1,i,i,i,i,i
COc1cccc(CNC(=O)c2cc3c(s2)-c2ccccc2OC3)c1,i,nt,i,i,i
CCCc1c(C)[nH]c2ccc(C(=O)O)cc2c1=S,i,i,i,i,i
CC1CN(C(=O)N2CCC(C(=O)NCCCc3ccccc3)CC2)c2cc(Cl)ccc2O1 (stereo not drawn),i,nt,i,i,-57
CCC(C#CCN1CCCCC1)(CC)OCCC#N,i,-55.9,i,i,i
COCc1cc(CN2CCCC(C(=O)Nc3ccc(-c4ccco4)cc3)C2)ccc1OC (stereo not drawn),i,?,i,i,-30
Cc1ccc(C2C(C(=O)c3cccs3)=C(O)C(=O)N2c2nnc(C)s2)cc1 (stereo not drawn),141,i,i,i,i
COC(=O)c1sc(S(=O)(=O)N2CCC(C(=O)O)CC2)c(C(=O)OC)c1C,i,i,i,i,i
COc1ccccc1N1CCN(C2CCN(C(=O)COc3ccccc3)CC2)CC1,i,-60.6,i,i,i
Cc1onc(-c2ccccc2Cl)c1C(=O)Oc1cc(N)n(S(=O)(=O)c2ccc(F)cc2)n1,i,i,i,i,i
CCOC(=O)C1CCN(C(=O)c2ccc(CNS(=O)(=O)c3ccc(C)cc3)cc2)CC1,i,i,i,i,-37
CCc1ccccc1N(CC(=O)NCCc1ccccc1)C(=O)CCC(=O)Nc1ccccn1,40,i,i,i,-30
Cc1cccn2c(=O)c(C(=O)NCCc3ccccc3)cnc12,i,nt,i,i,i
Cc1ccc(NC(=O)Cc2ccc3c(c2)CCCC3)cc1C,i,i,i,i,-31
Cc1cc(Br)ccc1NCc1ccccn1,i,i,i,i,-56
O=C1C2CCCN2C(=O)N1CCN1CCN(c2ccccc2)CC1 (stereo not drawn),i,i,i,i,i
O=C(NCCCN1CCOCC1)c1ccco1,i,i,i,i,-35
CCc1cccc(NC(c2ccccc2)c2nnc(-c3ccccc3F)o2)c1 (stereo not drawn),i,nt,i,i,i
COc1ccc(OCc2nc3ccccc3n2Cc2ccccc2Cl)cc1,i,nt,i,i,i
SMILES,D1 agonist,D3 antag,D1 PAM,DRD3 agonist,D1 antagonist
Cc1cc2c(s1)c1cnn(Cc3cc(F)cc(F)c3)c(=O)c1n2C,i,nt,i,nt,i
COc1cccc(-c2csc(N3CCN(C(=S)Nc4ccccc4OC)CC3)n2)c1,i,i,i,i,-35
COc1ccccc1N1C(=O)C2C(C(=O)c3ccccc3)=NN(c3ccccc3)C2C1=O (stereo not drawn),35,i,i,i,i
COc1cc(C2c3c(oc4ccc(F)cc4c3=O)C(=O)N2c2nc(C)c(C)s2)cc(OC)c1OC (stereo not drawn),52,nt,i,i,i
CN1CCN(c2ncc3c(n2)CCN(Cc2cc(Br)cs2)C3)CC1,i,nt,i,i,i
CN(C)CCNC(=O)C(c1ccccc1)c1ccccc1,i,i,i,i,i
COc1cccc(C(C)NC(=S)NCc2ccc(F)cc2)c1 (stereo not drawn),i,i,i,i,i
COc1ccc(/C=C2\CCc3ccccc3C2=O)cc1OC,i,i,i,i,i
Fc1ccc(-n2nnnc2-c2cnc(-c3cccs3)nc2C(F)(F)F)cc1,i,i,i,44,i
O=C(Nc1ccc2c(c1)C(=O)NC2=O)c1cccc(Cl)c1,i,i,i,i,-33
Cc1c(-c2csc(N)n2)cnn1C,i,i,i,42,i
COc1cccc(C(=O)CSc2nnnn2C)c1,i,-64,i,i,i
COCCCNCCOc1ccccc1-c1ccccc1,i,-81,i,i,-44
C[C@H]1C(c2ccc(F)cc2)=NN(c2ccccc2)[C@@H]1CO,nt,i,nt,35,nt
COc1cccc(CN2CCN(C3CCN(c4ccccc4C)CC3)CC2CCO)c1 (stereo not drawn),i,-59.6,i,i,i
Cc1cc(NC(=O)CSc2nc(-c3cccc(F)c3)nc3c2c(=O)n(C)c(=O)n3C)no1,i,nt,i,i,i
CCN(C(=O)Cn1nnc2sc3c(c2c1=O)CCC(C(C)(C)C)C3)c1cccc(C)c1 (stereo not drawn),i,nt,i,i,i
CCOC(=O)C1=C(CN2CCC(C)CC2)NC(=O)NC1c1ccc(OC(C)C)cc1 (stereo not drawn),i,nt,i,i,i
O=C(Cn1c(=O)oc2cc(S(=O)(=O)N3CCCC3)ccc21)Nc1cccc(C(F)(F)F)c1,i,i,i,i,-39
COC(=O)C1=CNC=C(C(=O)OC)C1c1ccc(C(=O)OC)cc1,38.4,i,i,i,i
COCCCNc1ncnc2c1nnn2C,i,nt,i,i,nt
CCN(Cc1ccccc1)C(=O)C1CCN(Cc2ccc(OC)c(OC)c2OC)CC1,i,-51.4,i,i,i
CC(=O)c1ccc(S(=O)(=O)Nc2ccc(-c3cn4c(C)csc4n3)cc2)cc1,i,nt,i,i,i
CCc1ccc(Nc2n[n+](-c3ccccc3)c(/C=C/c3ccccc3)s2)cc1,i,nt,i,nt,i
CCCN1CCN(CCNC(=O)Nc2ccc(OC)cc2OC)CC1,i,nt,i,i,i
